Only some compounds are listed: those with a hit (about 18% of all), similar ones and a draw of the others.
HepG2 tox: HepG2 cytotoxicity, counter-screen for TGF-b inhibitors | HepG2 CAGA-GFP viability, ATP luminescence, 18 h | Potency, µM (highest dose often 46.1 µM), inactives show at the highest dose activity change, negative = cytotoxicity, actives largely listed as cytotoxic | actives 0.76% (n = 410,000) | AID 588856; note: potency is the fitted concentration of half-maximal effect
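CellTiter-Glo luminescence gave cytotoxicity after 18 hours at 37 degrees C. The cells were HepG2 CAGA-GFP in 1% FBS DMEM, stimulated with 500 pg/mL TGF-beta after compound addition. %Activity was normalised to no-cell wells (complete cell-killing) and DMSO (no toxicity), and curves were fitted and classified.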
TDP1 inh: TDP1 (human) enzyme inhibition | Q9NUW8 | recombinant TDP1, AlphaScreen DNA substrate cleavage | Potency, µM (series often up to 130 µM), for the others: at the highest dose activity change, negative = inhibition, usual class: inhibitors | actives 0.28% (n = 350,000); note: potency is the fitted concentration of half-maximal effect; % is set by controls: 0 for no effect and ±100 for the full control effect; nearly all actives have a fitted effect of over 40% in size
Target sequence (Q9NUW8 whole entry, looked up): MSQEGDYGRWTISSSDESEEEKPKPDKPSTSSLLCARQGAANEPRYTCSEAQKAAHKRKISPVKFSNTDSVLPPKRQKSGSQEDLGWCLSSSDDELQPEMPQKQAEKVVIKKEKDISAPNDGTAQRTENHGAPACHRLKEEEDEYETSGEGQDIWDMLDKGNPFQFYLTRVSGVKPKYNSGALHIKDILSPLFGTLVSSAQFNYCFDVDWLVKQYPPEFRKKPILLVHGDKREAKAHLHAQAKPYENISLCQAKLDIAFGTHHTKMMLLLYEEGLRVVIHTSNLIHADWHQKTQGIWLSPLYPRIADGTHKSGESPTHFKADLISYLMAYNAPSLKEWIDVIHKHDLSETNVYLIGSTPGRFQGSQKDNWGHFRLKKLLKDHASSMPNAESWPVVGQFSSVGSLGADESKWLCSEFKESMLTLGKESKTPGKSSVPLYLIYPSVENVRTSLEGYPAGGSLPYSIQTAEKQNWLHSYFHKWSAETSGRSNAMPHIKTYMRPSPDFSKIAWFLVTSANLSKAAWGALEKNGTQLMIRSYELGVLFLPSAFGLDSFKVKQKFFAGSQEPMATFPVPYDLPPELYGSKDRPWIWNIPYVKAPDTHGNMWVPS
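Recombinant E. coli-expressed Tdp1 (1 nM) preincubated with compound 15 min at RT, then 5'-biotin/3'-phosphotyrosine-FITC DNA substrate (15 nM) added for 5 min. AlphaScreen beads (10 ug/ml) added, 10 min RT; tyrosine-FITC cleavage read as signal loss.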
TGFb inhibitor: blocks TGF-b signaling; HepG2 CAGA-GFP TGF-b/SMAD3 reporter, GFP fluorescence, 18 h; TGF-beta stimulated, 500 pg/mL final; Potency, µM (doses to about 46.1 µM), for the others: at the highest dose activity, negative = inhibition, actives largely listed as inhibitors; actives 1.2% (n = 410,000); note: potency is the fitted concentration of half-maximal effect; % is set by controls: 0 for no effect and ±100 for the full control effect; nearly all actives have a fitted effect of over 65% in size
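Cell-based qHTS in HEPG2 carrying a CAGA-GFP Smad reporter; compounds added before 500 pg/mL final TGF-beta, 18 h incubation at 37 degrees C, GFP fluorescence quantified per cell by imaging cytometry.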
IL1B secr inh: blocks inflammasome-driven IL-1 beta release. THP-1 LPS/ATP IL-1B secretion, AlphaLISA, 16 h; stronger effect = lower value. activity change, % at 57.5 µM. actives 4.7% (n = 360,000); in the data active = activity change below about -50%; inconclusive = mostly about -30% to -49%; note: % is set by controls: 0 for no effect and ±100 for the full control effect
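THP-1 cells pretreated 1 hr with compounds (up to 57.5 uM final), then stimulated with LPS (250 ng/mL final) plus ATP (1.25 mM final); secreted IL-1B measured by AlphaLISA after 16 hr, decreased signal indicating inhibition.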
TDP1 cell noCPT: qHTS for Inhibitors of human tyrosyl-DNA phosphodiesterase 1 (TDP1): qHTS in cells in absence of CPT; actives 15% (n = 420,000); Potency, µM (top dose mostly 46.2 µM), for the others: top-dose activity change, negative = growth inhibition, usual class: inhibitors; DT40 Tdp1-/- hTDP1 cells, no CPT, ATP luminescence, 48 h; note: potency is the fitted concentration of half-maximal effect; % is set by controls: 0 for no effect and ±100 for the full control effect; nearly all actives have a fitted effect of over 55% in size
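Growth of hTDP1-complemented DT40 Tdp1-knockout cells is measured by ATP luminescence after at least 48 hr compound exposure at 37 °C, with DMSO substituting for the 20 nM CPT used in the parallel screen.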
TDP1 cell CPT: DT40-hTDP1 cell growth loss with CPT. chicken DT40 Tdp1-/-;hTDP1 cells + 20 nM CPT, ATP luminescence, 48 h. Potency, µM (series often up to 46.2 µM), for inactives: at the highest dose activity change, negative = growth inhibition, usual class: inhibitors. actives 12% (n = 420,000). AID 686979; note: potency is the fitted concentration of half-maximal effect; % is set by controls: 0 for no effect and ±100 for the full control effect; nearly all actives have a fitted effect of over 55% in size
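Chicken DT40 Tdp1-/- cells complemented with human TDP1, 400 cells/well, exposed to compounds plus 20 nM camptothecin for at least 48 h at 37 C; viability read as ATP content by CellTiter-Glo luminescence.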
Numbers without * were called inactive; ? = inconclusive; . = no result given; [ ] = dose if it differs, or a comment. Unless noted, calls come from the whole dose curve; as a rule, active = well fitted curve in the direction sought with a large enough effect; inconclusive = small, poorly fitted or top-dose-only effect, or another doubt; inactive = no such curve, though single readings can be large; an effect the other way counts as inactive or inconclusive.

SMILES | HepG2 tox | TDP1 inh | TGFb inhibitor | IL1B secr inh | TDP1 cell noCPT | TDP1 cell CPT
CN(c1ccccc1)S(=O)(=O)c1cccc(C(=O)Nc2ccc(N3CCOCC3)cc2)c1 | -23% | 0% | 15% | ? | 18µM* | ?
CCCNC(=O)c1ccccc1NC(=O)c1ccc(CSc2ccccc2)cc1 | -6% | 0% | 6% | 0 | 21µM* | ?
Nc1ncnc2c1ncn2[C@@H]1O[C@H](CNC(=O)[C@@H]2C[C@H](F)CN2)[C@@H](O)[C@H]1O | 1% | 1%[56.1 µM] | -19% | 9 | 12% | 4%
Cc1ccc(CCNC(=O)C2CCCN(S(=O)(=O)c3ccc4c(c3)oc(=O)n4C)C2)cc1 (stereo not given) | 1% | 1% | -9% | . | -26% | -25%
Cc1ccc(NC(=O)Cc2coc3ccc(C(C)C)cc23)cc1Cl | -32% | -2% | 11µM* | . | 29µM* | ?
CCN(CC)c1ccc(/C=N/NC(=O)c2nnn(-c3nonc3N)c2C(C)C)c(O)c1 | -26% | 5% | ? | 80 | 3.3µM* | 5.8µM*
Cc1ccc(OCCN2CCCC2)cc1 | 1% | 4% | -3% | 18 | 1% | -11%
O=c1c2c(-c3ccccc3)csc2ncn1/N=C/c1c2ccccc2cc2ccccc12 | -4% | 3% | 15% | 37 | 16µM* | ?
CCCCn1c2ccc(F)cc2c2nnc(SCCN(CC)CC)nc21 | -22% | 2% | -17% | . | 26µM* | 21µM*
OCCCNc1ncnc2sc3c(c12)CCN(Cc1ccccc1)C3 | -10% | . | 3% | 3 | 18µM* | ?
COc1ccc(-c2ccc(CN3C(C)C(=O)N(Cc4cn(CCC5OCCO5)nn4)CCS3(=O)=O)cc2)cn1 (stereo not given) | -7% | . | -1% | 20 | 21µM* | ?
N#Cc1cccc(-c2ccc3ncnc(NCc4ccccc4)c3c2)c1 | . | . | . | . | 26µM* | ?
COc1ccc(CCNC(=O)C(=O)NCC(c2cccnc2)N2CCN(c3ccccc3)CC2)cc1 (stereo not given) | -3% | 5% | -21% | . | 18µM* | 23µM*
CCOc1c(C)cnc2c1c(=O)n(Cc1ccccc1Cl)c(=O)n2C | -3% | ? | 3% | 17 | 2% | -1%
COc1ccc(OC)c(S(=O)(=O)Nc2ccc(C(N)=O)cc2)c1 | -4% | 4% | 0% | 2 | -13% | -29%
Cc1ccccc1C(=O)Nc1ccc(-c2nc3ccc(C(=O)c4ccccc4)cc3[nH]2)cc1 | 1% | 5% | 23% | 25 | 5.2µM* | 9.2µM*
COc1cc(/C=C/C(=O)Nc2ccc3nc4n(c(=O)c3c2)CCCC4)cc(OC)c1OC | -1% | 3% | -22% | ? | ? | ?
CC1(C)CC(=O)C=C(c2cccs2)C1 | 2% | . | 1% | 38 | . | -8%
CCCC/C(O)=C1\C(=O)CC(C)(C)CC1=Nc1ccc(OC)cc1 | 4% | -3% | 14% | ? | ? | ?
Cc1ccc(OCC(=O)Nc2ccccc2N2CCCC2)c(C)c1 | -28% | 2% | -25% | ? | 29µM* | ?
Cc1ccc(C2C3C(=O)N(c4ccc(C)cc4)C(=O)C3N3CCCN23)cc1 (stereo not given) | 10% | 4% | -2% | 14 | -12% | -7%
CCOc1ccc(NC(=O)c2c(NC(=O)c3ccco3)sc3c2CCC(C(C)(C)C)C3)cc1 (stereo not given) | -25% | . | 10% | . | 2% | -7%
CC1=C(C(=O)NCc2ccccc2F)C2(CCCCC2)OC1=O | -40% | 9% | 3% | . | -18% | -9%
COc1ccc(S(=O)(=O)Nc2nc3c(s2)CCCC3)cc1 | -9% | 6% | -8% | -26 | -24% | ?
Cc1cccc(-n2c(=O)c3ccccc3n(Cc3ccccc3)c2=O)c1 | -16% | 0% | -6% | . | ? | 23µM*
SMILES | HepG2 tox | TDP1 inh | TGFb inhibitor | IL1B secr inh | TDP1 cell noCPT | TDP1 cell CPT
COc1ccc(C(=O)Nc2ccc3c(c2)OCO3)cc1S(=O)(=O)N1CCOCC1 | -34% | . | -11% | 0 | ? | -1%
O=C(Nc1ccc(Br)cc1)N1CCc2ccccc2C1 | -6% | 0%[56.1 µM] | -23% | -83* | -11% | -23%
CSc1ncccc1C(=O)NC1CC(C)(C)Cc2c1cnn2-c1ccccc1C (stereo not given) | -14% | 2% | 12% | -2 | ? | 23µM*
CCCCCC(=O)N1C[C@@H](O)[C@H](n2cc(C3CC3)nn2)C[C@@H]1c1ccc(Cl)cc1 | -2% | . | 18% | -17 | -32% | -22%
CCN(CC)S(=O)(=O)c1ccc(OC)c(NC(=S)Nc2cc(C)ccc2C)c1 | . | 0% | . | . | . | .
COc1ccc2c(c1)-c1c(ssc1=S)C(C)(C)N2S(=O)(=O)c1ccc(C)cc1 | -27% | 11% | 0% | 10 | 5.2µM* | 15µM*
CCC1CCCCN1S(=O)(=O)c1ccc(S(=O)(=O)N(Cc2cccs2)C2CC2)cc1 (stereo not given) | -20% | 3% | -11% | 62 | 23µM* | 18µM*
CN(C)C(=O)/C(=C\c1ccc(-c2cccc([N+](=O)[O-])c2)o1)NC(=O)c1ccccc1 | -20% | 11% | ? | -16 | 16µM* | 15µM*
COc1ccc(C2Nc3ccccc3C(=O)N2Cc2ccccc2)cc1COc1ccc(F)cc1 (stereo not given) | . | 1% | . | . | . | .
Cc1cccc(C)c1-n1nnnc1-c1nc2cc(Br)ccc2[nH]c1=O | . | . | . | -4 | -29% | ?
O=C(O)c1cc(-c2ccc(/C=C3\NC(=O)N(c4ccccc4)C3=O)o2)ccc1Cl | 3% | 8.9µM* | 4% | 0 | 4.1µM* | ?
O=C(/C=C/c1ccc(F)cc1)Nc1nc2n(n1)C(c1ccc(Cl)cc1)C=C(c1ccccc1)N2 (stereo not given) | -31% | 11% | -24% | . | 15µM* | ?
O=C(O)C1=C[C@H](c2ccc3c(c2)OCO3)C[C@H](OCCCCO)O1 | 3% | . | 3% | 16 | -4% | 2%
Cc1ccc(NC(=O)c2c3c(nc4ccccc24)C(=O)N(C2CCCCC2)C3)cc1F | 8% | 6% | 41% | . | 12µM* | 8.2µM*
O[C@H]1CN(Cc2cccs2)[C@@H](c2ccccc2)C[C@@H]1n1cc(-c2ccc(F)cc2)nn1 | -47% | . | ? | 41 | ? | ?

Compound activity from PubChem BioAssay.
